# Test system: Plasmodium falciparum
# Experiment: GSK_TCMDC: Inhibition of Plasmodium falciparum 3D7 in whole red blood cells, using parasite LDH activity as an index of growth. Test compounds present at 2uM
# Type: functional
row,Compound,Inhibition [%]
1,CCOC(=O)c1nc(-c2cc(Cl)nc(Cl)c2)[nH]c1NC(=S)NCCCN1CCOCC1,89
2,COc1cc(CNC[C@@H](O)[C@H](Cc2ccccc2)NC(=O)c2cc(C3CCCC3)cc(N3CCCS3(=O)=O)c2)cc(OC)c1.Cl,95
3,COc1ccc2nccc([C@@H](O)CN3CCC(NCc4ccc5c(c4)oc(=S)n5C)CC3)c2c1.O=C(O)/C=C/C(=O)O,100
4,CCOc1cc(Cc2cnc(N)nc2N)cc(OCC)c1OCC,97
5,Cc1cccc(C(=O)Nc2ccnc(N3CCC(N(C)Cc4ccccc4)CC3)c2)c1.O=C(O)C(F)(F)F,93
6,CN(C)CCNC(=O)[C@H](CC1CCCCC1)NC(=O)c1ccc(O)c(-c2ccc(Cl)c(Cl)c2)c1,98
7,Cc1nc(Nc2ccc(F)cc2)nc(N2CCc3ccccc3C2C)c1CO (stereo not given),100
8,CC1CCCN(C(=O)C(C)Nc2cc(Cl)ccc2N2CCOCC2)C1 (stereo not given),100
9,COc1cc(Nc2ccnc3cc(-c4ccccn4)ccc23)cc(OC)c1OC.Cl,91
10,CCN(CCCN1CCCCC1)c1cc(C)nc(Nc2cccc(C(F)(F)F)c2)n1.O=C(O)C(F)(F)F,100
11,CC1CN(Cc2ccc(-c3ccc(-c4nc5cc(F)ccc5[nH]4)s3)cc2)CC(C)O1.O=C(O)C(F)(F)F (stereo not given),88
12,COc1ccc(Nc2nccc(-c3cccc(NC(=O)c4cc5cc(F)ccc5[nH]4)c3)n2)cc1,92
13,N#Cc1cc(C(=O)Nc2ccccc2)c(N)nc1SCC(=O)NC(c1ccccc1)c1cccs1 (stereo not given),98
14,O=C(Nc1nc(-c2ccccn2)cs1)c1ccccc1COc1ccccc1,83
15,COc1ccc(C2=CCN(c3ccc(Cl)c(Cl)c3)C2=O)cc1OCCN1CCCCC1.Cl,97
16,CC1(CCc2ccccc2)N=C(Nc2ccc(Cl)cc2)N=C(N)C1c1ccc(Cl)c(Cl)c1 (stereo not given),100
17,C[C@H](Cc1ccc(OCCCCCCOc2ccc(C[C@@H](C)N[C@H](C)c3ccccc3)cc2)cc1)NC[C@H](O)c1cccc(Cl)c1.Cl,99
18,Cc1[nH]n(-c2cccc(Cl)c2)c(=O)c1-c1ccc(Cl)cc1,99
19,OC(CNCc1cccc(Oc2ccc(Cl)cc2)c1)c1cccc(C(F)(F)F)c1 (stereo not given),94
20,Cc1cc(=O)[nH]c2cc(Nc3ccnc(Nc4cccc(C(N)=O)c4)n3)ccc12.Cl,99

row,Compound,Inhibition [%]
1,COc1cc(C(C)C)nc2ccc(NC(=O)c3ccc(C(=O)Nc4ccc5nc(C(C)C)cc(OC)c5c4)cc3)cc12,95
2,COc1cc(OC)c(NC(=O)C2c3ccccc3C(=O)N(CC(C)C)C2c2cccs2)cc1Cl (stereo not given),100
3,Fc1cccc2sc(Nc3nc(-c4ccccn4)cs3)nc12,95
4,CCCCSc1ccc2nc(-c3c[nH]c4ccc(C#N)cc34)cn2c1,94
5,CC1CCCN1Cc1ccc(-c2ccc3c(=O)cc(CCc4cccc(F)c4F)n(CC(=O)N(C)Cc4ccc(-c5ccc(C(F)(F)F)cc5)cc4)c3n2)cc1.O=C(O)C(O)C(O)C(=O)O (stereo not given),100
6,COc1c(CN2CCCC2)cccc1-c1cc2c(-c3ccc(C(=O)O)c(C(C)C)c3)ccnc2[nH]1.O=C(O)C(F)(F)F,99
7,CS(=O)(=O)NCCCNCc1ccc(-c2ccc(-c3nc4cc(F)ccc4[nH]3)cc2)cc1.O=C(O)C(F)(F)F,100
8,COc1cc2c(cc1N1CC(C)NC(C)C1)N(C(=O)c1ccc(-c3ccc(-c4ncc[nH]4)cc3C)cc1)CC2 (stereo not given),98
9,CCN(CC)CCN(Cc1ccc(-c2ccc(C(F)(F)F)cc2)cc1)C(=O)Cn1c(CCc2cccc(F)c2F)cc(=O)c2c1CCCC2.O=C(O)C(O)C(O)C(=O)O,100
10,N#Cc1cccc(C(=O)NC2CCN(c3ccnc(Nc4ccc(F)cc4)n3)C2)c1 (stereo not given),98
11,Cl.O=C(C=Cc1ccc(C(=O)Nc2ccc(C3=NCCN3)cc2)cc1)Nc1ccc(C2=NCCN2)cc1,97
12,CCN(CCS(C)(=O)=O)Cc1ccc(-c2ccc3ncnc(Nc4ccc(OCc5cccc(F)c5)c(Cl)c4)c3c2)o1.Cc1ccc(S(=O)(=O)O)cc1,100
13,CC(C)c1ccc(O)cc1Nc1ccnc2ccc(C(F)(F)F)cc12,97
14,Cn1ccnc1Sc1ncccc1[N+](=O)[O-],96
15,Cc1cc(=NN=Cc2ccccc2Cl)c2cccc(C)c2[nH]1,97
16,COc1cccc(NC(=O)Cn2c(C)c(C(=O)C(F)(F)F)c3ccccc32)c1,97
17,CN1CCC(N(Cc2ccc(-c3ccc(Cl)cc3)cc2)C(=O)Cn2c(CCc3cccc(F)c3F)cc(=O)c3ccccc32)CC1.O=C(O)C(O)C(O)C(=O)O,97
18,CC1CCCCN1CCCNC(=O)c1cccc(-c2cc3cc(Cl)c(Cl)cc3[nH]2)c1.O=C(O)C(F)(F)F (stereo not given),94
19,Cc1ccc(C)c(NC(=O)NCCNc2ccnc(Nc3ccc(F)cc3)n2)c1,97
20,CCN(CC)CCCNC(=O)/C(=C/C=C/c1cc2cc(Cl)c(Cl)cc2[nH]1)OC.Cl,84
